Laboratory results as given in PubChem BioAssay.
Active and inactive are the calls of the source.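 How the source made its calls, unless noted: active means inhibition above 20% together with a positive visual image hit; inconclusive means visual image hit but inhibition not above 20%; inactive means no visual image hit.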

Columns and labels:
[1] = inhibitors of TNFa-induced NFkB p65 translocation, primary screen, imaging, HUVEC, MLSMR starter and 10KST1 sets (AID 438); settings: HUVEC TNFa-induced p65 nuclear translocation; cell count: measured here: nuclei count (cytotoxicity indicator), at 2.08 µM unless noted; inhibition: at 2 µM, stronger effect = higher value unless noted;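 further: compound added about 3h40 before a 20 min TNFalpha stimulation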;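 on inhibition: signal is the nuclear over cytoplasmic p65 intensity ratio per well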
[2] = inhibitors of mutant huntingtin aggregation, primary screen, imaging, exon1htt(103Q)mCFP cells, high-content imaging (AID 483;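 active means visual image review flags a hit and inhibition of aggregation exceeds 20%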;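 further: compound exposure lasted 3 days before fixation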;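 on nuclei count: percent of the per-plate median nuclei count of sample wells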); settings: exon1htt(103Q)mCFP cell line, aggregate imaging, at 2 µM; inhibition of aggregation: stronger effect = higher value; nuclei count: measured here: cell count, toxicity
[3] = inhibitors of E-selectin induction by TNFa, primary screen, imaging, HUVEC, immunofluorescence, MLSMR starter and 10KST1 sets (AID 487;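 active means visually confirmed hit in the image check and inhibition above 20%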;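 on inhibition: signal is fraction of cell area covered by stained E-selectin grains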;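 on nuclei count: 100% = median nuclei count of all wells on the same plate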); settings: HUVEC TNFalpha-induced E-selectin immunofluorescence imaging, at 2 µM; inhibition: stronger effect = higher value; nuclei count: measured here: cell number, toxicity
[4] = biological target: Voltage-gated potassium channel subunit beta-2 (Rattus norvegicus) (UniProt P62483); test: KvBeta enzyme negative modulators, primary screen, biochemical, NADPH fluorescence (AID 622;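 active means fluorescence slope higher than the sample average by over 3 SD, cut at about -0.22 in these data, passing the limit was not always enough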;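 further: slope of raw intensity against log time taken from 70 to 1610 s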); settings: recombinant KvBeta, 4-cyanobenzaldehyde reduction, at 10 µM, stronger effect = higher value
[5] = biological target: Voltage-gated potassium channel subunit beta-2 (Rattus norvegicus) (UniProt P62483); test: KvBeta positive modulators, primary screen, biochemical, NADPH fluorescence (AID 623;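 active means NADPH fluorescence slope more negative than the mean of all samples by about 3 SD, 99.7% confidence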;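 further: fluorescence intensity change per second fitted from 20 to 320 s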); settings: Recombinant KvBeta, NADPH fluorescence decrease slope, 10 min; at 10 µM; stronger effect = lower value
[6] = biological target: Alpha-2C adrenergic receptor (Homo sapiens) (UniProt P18825); test: modulators of alpha2C/GIRK thallium flux, primary screen, cell-based, HEK293 alpha2C/GIRK1/2 (AID 624;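 active means fluorescence slope after compound addition differing from the mean of all screened samples at 99.7% confidence, in either direction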;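 further: slope of fluorescence ratio to pre-addition baseline per second over 15 to 24 s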); settings: thallium flux BTC fluorescence, at 10 µM, actives lie on both sides
[7] = inhibitors of Sendai virus-induced IRF3 signaling, primary screen, TLR/RLR signaling modifier project, cell-based, Sendai virus stimulus, luciferase, 10K MLSCN set (AID 602276;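 active means inhibition at or above 50% at 10 µM; inactive means inhibition below 50%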;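 further: firefly luciferase from ISG56 promoter only with Renilla not read in this screen; 0% = Sendai virus plus DMSO and 100% = medium plus DMSO without virus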); settings: HEK293 RL24 IRF3 luciferase reporter, at 10 µM, stronger effect = higher value
[8] = inhibitors of poly I:C-induced TLR3 signaling, primary screen, cell-based, poly I:C stimulus, luciferase, 10K MLSCN set (AID 602277;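 active means inhibition of the reporter signal at or above 50%; inactive means inhibition below 50%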); settings: HEK293-TLR3 RL24 IRF3 luciferase reporter, at 10 µM, stronger effect = higher value
[9] = biological target: Muscarinic acetylcholine receptor M4 (Homo sapiens) (UniProt P08173); test: compounds altering M4/GIRK thallium flux, either direction, primary screen, M4 allosteric agonist project, cell-based, HEK293 M4/GIRK, BTC-AM (AID 625;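 active means fluorescence slope after compound addition differing from the mean of all tested samples at 99.7% confidence, mostly higher but some lower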;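 further: thallium influx through GIRK channels coupled to M4 in HEK293 cells with BTC-AM dye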); settings: at 10 µM, actives lie on both sides
[10] = inhibitors of larval lipid processing in zebrafish, primary screen, whole organism, PED6 fluorescence, gall bladder and intestine (AID 686;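 active means a full or partial loss of lipid-probe fluorescence in the fish gall bladder, intestine or both, judged by eye; inactive means no fluorescence loss, or compound toxic to the fish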;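 further: larvae 5 to 7 days old with five fish per well; signal comes from phospholipase A2 cleavage of quenched PED6 carried via bile; overnight exposure to compound and PED6 before scoring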); settings: Zebrafish larvae PED6 lipid processing, fluorescence scoring

Sequence of Voltage-gated potassium channel subunit beta-2 (Rattus norvegicus) (P62483 whole entry, looked up): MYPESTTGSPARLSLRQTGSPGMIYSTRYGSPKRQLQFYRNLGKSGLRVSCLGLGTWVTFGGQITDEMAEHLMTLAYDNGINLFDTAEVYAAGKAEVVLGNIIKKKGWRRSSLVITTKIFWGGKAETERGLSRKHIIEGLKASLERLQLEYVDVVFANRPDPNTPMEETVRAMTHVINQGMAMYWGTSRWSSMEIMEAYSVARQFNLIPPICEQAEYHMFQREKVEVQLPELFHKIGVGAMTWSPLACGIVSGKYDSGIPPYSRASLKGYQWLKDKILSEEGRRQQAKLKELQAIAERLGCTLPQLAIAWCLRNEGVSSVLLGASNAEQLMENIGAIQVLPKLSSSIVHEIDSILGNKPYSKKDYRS
Sequence of Muscarinic acetylcholine receptor M4 (Homo sapiens) (P08173 whole entry, looked up): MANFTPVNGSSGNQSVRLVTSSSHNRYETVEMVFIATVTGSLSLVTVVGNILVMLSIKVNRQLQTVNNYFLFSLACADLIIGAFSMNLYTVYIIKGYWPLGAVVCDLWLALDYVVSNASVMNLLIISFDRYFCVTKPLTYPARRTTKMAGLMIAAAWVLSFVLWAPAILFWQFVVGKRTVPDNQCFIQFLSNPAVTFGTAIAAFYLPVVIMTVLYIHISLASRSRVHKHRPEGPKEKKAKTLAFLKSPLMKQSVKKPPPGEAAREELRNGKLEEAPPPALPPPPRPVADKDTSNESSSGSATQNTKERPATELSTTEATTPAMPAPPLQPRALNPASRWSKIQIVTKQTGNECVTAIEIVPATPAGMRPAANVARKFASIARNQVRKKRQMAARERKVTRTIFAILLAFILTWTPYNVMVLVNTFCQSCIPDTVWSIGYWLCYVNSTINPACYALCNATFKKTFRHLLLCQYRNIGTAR
Sequence of Alpha-2C adrenergic receptor (Homo sapiens) (P18825 whole entry, looked up): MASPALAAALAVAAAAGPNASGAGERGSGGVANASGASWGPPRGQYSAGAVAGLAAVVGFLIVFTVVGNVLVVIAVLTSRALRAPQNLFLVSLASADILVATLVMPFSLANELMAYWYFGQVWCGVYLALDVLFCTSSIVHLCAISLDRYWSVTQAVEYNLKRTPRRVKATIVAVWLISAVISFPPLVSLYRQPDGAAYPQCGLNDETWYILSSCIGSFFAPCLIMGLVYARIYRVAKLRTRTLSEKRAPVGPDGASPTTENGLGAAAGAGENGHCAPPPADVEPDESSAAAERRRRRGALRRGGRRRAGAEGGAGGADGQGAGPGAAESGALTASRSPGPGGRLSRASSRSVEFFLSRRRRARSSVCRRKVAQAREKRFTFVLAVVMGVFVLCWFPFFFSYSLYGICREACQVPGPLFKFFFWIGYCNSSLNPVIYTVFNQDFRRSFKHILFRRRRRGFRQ

Row | Structure (SMILES) | cell count [1] | inhibition [1] | inhibition of aggregation [2] | nuclei count [2] | inhibition [3] | nuclei count [3] | fluorescence slope [4] | NADPH fluorescence slope [5] | slope [6] | inhibition [7] | inhibition [8] | fluorescence slope [9] | outcome [10]
1 | CCN(CC)CCN=Cc1c(O)n(CCC2=CCCCC2)c(=O)[nH]c1=O | 677 | -6% (inactive) | -1.5% (inactive) | 94.9% | 5.2% (inactive) | 104% | -0.618 (inactive) | -1.2e-05 (inactive) | 0.00557 (inactive) | -53.3% (inactive) | -117% (inactive) |  | 
2 | Cn1c(O)c(C=NCc2ccco2)c(=O)n(C)c1=O | 327 | -3.8% (inactive) | -8.5% (inactive) | 109% | -150% (inactive) | 118% | -0.557 (inactive) | 3.2e-06 (inactive) |  | 22.6% (inactive) | 14.6% (inactive) | 0.00416 (inactive) | 
3 | C=CCOC(=O)COc1cc(C)cc2oc(=O)c3c(c12)CCC3 | 609 | 6% (inactive) | 20.1% (inactive) | 85.8% | 75.7% (active) | 49.1% | -0.254 (inactive) | -4.4e-05 (inactive) | 0.00532 (inactive) | -1.05% (inactive) | 99.1% (active) |  | inactive
4 | COc1ccccc1/C=C1/C(=N/O)C2CCN1CC2 | 548 | -15% (inactive) | -6.2% (inactive) | 76.9% | 42.2% (inactive) | 105% | -0.467 (inactive) | -1.3e-05 (inactive) | 0.00314 (inactive) | 9.04% (inactive) | 36.5% (inactive) |  | 
5 | CN1CCN(c2c[nH]c(=O)[nH]c2=O)CC1 | 446 | 0% (inactive) | -25.3% (inactive) | 90.3% | -143% (inactive) | 105% | -0.495 (inactive) | -3.4e-05 (inactive) | 0.00648 (inactive) | 2.56% (inactive) | 19.8% (inactive) |  | 
6 | Cn1c(C(=O)N2CCC3(CC2)OCCO3)cc2c(=O)n(C)c3ccccc3c21 | 551 | -0.2% (inactive) | 26.7% (inactive) | 104% | -17.8% (inactive) | 125% | -0.522 (inactive) | -5.9e-06 (inactive) |  | 13.8% (inactive) | 20.5% (inactive) | 0.00705 (inactive) | 
7 | O=C(O)c1nonc1-c1nonc1C(=O)O | 195 | -1.9% (inactive) | 14.6% (inactive) | 99.5% | -27.8% (inactive) | 104% | -0.641 (inactive) | -1.4e-05 (inactive) |  | 17.8% (inactive) | 15.2% (inactive) | 0.00379 (inactive) | 
